The text below walks through data of PubChem BioAssay (NCI).

This is part of a sample that, as a whole, favours compounds with a hit. Of some 83,000 tested, about 20% had one in any assay.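 How to read the values: 0–100, growth inhibition (40 = 60% inhibited); 0, no net growth; -100 to 0, cell death (-40 = 40% of starting cells died; -100 = all dead).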 Values without a mark were called inactive. The source made the active and inactive calls. How the source made its calls: active means growth percent below 10; inactive means the rest.

Among the test systems are HCT-15 colon; HT29 colon; SNB-75 CNS; SNB-19 CNS; U251 CNS; PC-3 prostate; SK-MEL-5 melanoma; UACC-62 melanoma; LOX IMVI melanoma; SK-MEL-28 melanoma; SK-MEL-2 melanoma; EKVX NSCLC; SN12C renal; UO-31 renal; TK-10 renal; ACHN renal; CAKI-1 renal; A498 renal; CCRF-CEM leukemia; MOLT-4 leukemia.
What all share (test): NCI-60 one-dose screen, 48 h (100 = growth as untreated, 0 = no growth, -100 = all killed)
Conditions in all cases: 10 µM unless noted

In the case of `COc1cc(C(=O)/C=C/c2c(-c3cccs3)nc3ccccn23)cc(OC)c1OC`, the growth in the assay on HCT-15 colon was -7.46% (active); with HT29 colon, -25.8% (active); with SNB-75 CNS it was -4.3% (active); with SNB-19 CNS, 14.2%; in the assay on U251 CNS, 1.5% (active); with PC-3 prostate, 7.19% (active). For the same molecule, the growth was -24.1% (active) with SK-MEL-5 melanoma; -33.1% (active) in the assay on UACC-62 melanoma; -1.66% (active) with LOX IMVI melanoma; 8.11% (active) in the assay with SK-MEL-28 melanoma; 10.7% in the assay with SK-MEL-2 melanoma; 4.84% (active) with EKVX NSCLC. The growth was 4.93% (active) with SN12C renal; 10.7% with UO-31 renal; 0.55% (active) with TK-10 renal; -23.4% (active) in the assay with ACHN renal; -5.58% (active) in the assay with CAKI-1 renal; -21.8% (active) in the assay on A498 renal. Also, the growth in the assay with CCRF-CEM leukemia is 12.3%.

Take `O=C1N[C@@H]2[C@@H](O)[C@@H](O)[C@H](O)C[C@H]2c2cc3c(c(O)c21)OCCO3`: the growth with HCT-15 colon is -11.9% (active); in the assay on HT29 colon it was -14.5% (active); in the assay with SNB-75 CNS, -4.29% (active); in the assay on SNB-19 CNS, -10.4% (active); with U251 CNS, -14.9% (active); with PC-3 prostate it was -9.66% (active). Moreover, the growth in the assay on SK-MEL-5 melanoma is -52.1% (active); in the assay on UACC-62 melanoma it was -13.3% (active); with LOX IMVI melanoma it was -41.1% (active); with SK-MEL-28 melanoma, -16.4% (active); with SK-MEL-2 melanoma, -48.7% (active); with EKVX NSCLC, -14.3% (active). For the same molecule, the growth in the assay on SN12C renal is -9.95% (active); in the assay on UO-31 renal, -19.7% (active); in the assay on TK-10 renal, -11.9% (active); in the assay on ACHN renal it was -14.5% (active); in the assay with CAKI-1 renal, 4.9% (active); in the assay on A498 renal it was -29.7% (active). Further, the growth in the assay with CCRF-CEM leukemia is -6.07% (active); in the assay on MOLT-4 leukemia, -0.799% (active).

Turning to `COc1ccc2nc3cc(Cl)ccc3c(NCCN)c2c1`, the growth in the assay on HCT-15 colon was -37.7% (active); in the assay on HT29 colon, -42.5% (active); with SNB-75 CNS, 91.6%; in the assay with SNB-19 CNS, 7.75% (active); in the assay with U251 CNS it was -81.4% (active); in the assay on PC-3 prostate, 6.63% (active). The growth with SK-MEL-5 melanoma was 79.6%; in the assay with UACC-62 melanoma it was -71.2% (active); in the assay on LOX IMVI melanoma, -86.4% (active); in the assay with SK-MEL-28 melanoma, -65.8% (active); in the assay on SK-MEL-2 melanoma it was 98.5%; in the assay on EKVX NSCLC, -47.5% (active). For the same molecule, the growth in the assay on SN12C renal is -60.4% (active); in the assay with UO-31 renal it was -19.4% (active); in the assay with TK-10 renal, -76.2% (active); with ACHN renal, -91.7% (active); with CAKI-1 renal it was -96.5% (active); in the assay with A498 renal, 55.5%. Moreover, the growth in the assay on CCRF-CEM leukemia is -13.3% (active).

Consider `CN(Cc1cnc2nc(N)nc(N)c2n1)c1c(Cl)cc(C(=O)NC(CCC(=O)O)C(=O)O)cc1Cl` (centres undefined), for which the growth in the assay on HCT-15 colon is 28%; in the assay with HT29 colon it was 30.4%; with SNB-75 CNS it was 63.9%; with SNB-19 CNS it was 31.7%; in the assay on U251 CNS, 33.4%; in the assay on PC-3 prostate, 22.5%. For the same molecule, the growth in the assay with SK-MEL-5 melanoma was 21.3%; in the assay with UACC-62 melanoma, 16.4%; in the assay on LOX IMVI melanoma, 13.8%; in the assay on SK-MEL-28 melanoma it was 63.3%; in the assay with SK-MEL-2 melanoma it was 59.8%; in the assay on EKVX NSCLC, 42.4%. For the same molecule, the growth was 26.3% in the assay with SN12C renal; 11.5% in the assay on UO-31 renal; 36% with TK-10 renal; 29% in the assay with ACHN renal; -20% (active) in the assay on CAKI-1 renal; 47.7% in the assay on A498 renal. The growth in the assay on CCRF-CEM leukemia was 34.8%.

Turning to `COc1ccc(-c2cc(C(=O)N3N=C(c4ccc(N)cc4)CC3c3ccccc3)c3ccccc3n2)cc1` (centres undefined), the growth is 24.6% in the assay with HCT-15 colon; 10.3% in the assay with HT29 colon; -1.79% (active) in the assay on SNB-75 CNS; 47.8% in the assay with SNB-19 CNS; 36.9% in the assay on U251 CNS; 32.5% with PC-3 prostate. For the same molecule, the growth in the assay on SK-MEL-5 melanoma is 36.2%; in the assay on UACC-62 melanoma, 40.3%; in the assay with LOX IMVI melanoma it was 39.7%; with SK-MEL-28 melanoma, 53.1%; with SK-MEL-2 melanoma it was 39.8%; in the assay on EKVX NSCLC, 70.8%. The growth in the assay on SN12C renal is 51.7%; in the assay with UO-31 renal, 45.5%; with TK-10 renal, 58.4%; with ACHN renal, 37.6%; in the assay on CAKI-1 renal, 24.5%; in the assay with A498 renal, 29.1%. Also, the values for the growth with CCRF-CEM leukemia and in the assay with MOLT-4 leukemia were 25.6% and 35.2%, respectively.

In the case of `CCOC(=O)n1cc(-c2nonc2-c2cn(C)c3ccccc23)c2ccccc21`, the growth in the assay with HCT-15 colon was 31.2%; in the assay with HT29 colon it was 12.8%; in the assay with SNB-75 CNS it was 16.3%; in the assay with SNB-19 CNS, 35.3%; in the assay on U251 CNS, 26.7%; in the assay with PC-3 prostate, 48.1%. The growth in the assay with SK-MEL-5 melanoma is 46.3%; in the assay with UACC-62 melanoma, 30.6%; in the assay on LOX IMVI melanoma it was 41.7%; in the assay on SK-MEL-28 melanoma it was 57.4%; in the assay with SK-MEL-2 melanoma it was 37.3%; in the assay on EKVX NSCLC, 55.7%. The growth in the assay with SN12C renal is 45.1%; in the assay with UO-31 renal, 42.9%; with TK-10 renal it was 63.2%; in the assay with ACHN renal, 43.2%; with CAKI-1 renal, 29.4%; with A498 renal it was 15.2%. For the same molecule, the growth with CCRF-CEM leukemia was 21.6%.

For `CNCc1cccc2c1OCCOCCN(C)C(=O)CN(C)S(=O)(=O)c1ccc(cc1)-c1cnc(N)c(n1)C(=O)N2`, the growth is 66.3% in the assay on HCT-15 colon; 11.6% in the assay on HT29 colon; -19.2% (active) with SNB-75 CNS; 25.5% with SNB-19 CNS; -62.3% (active) in the assay with U251 CNS; 57.9% with PC-3 prostate. Besides, the growth is 55.4% in the assay on SK-MEL-5 melanoma; 4.98% (active) in the assay with UACC-62 melanoma; 10.3% in the assay on LOX IMVI melanoma; -85.8% (active) in the assay on SK-MEL-28 melanoma; 4.91% (active) in the assay on SK-MEL-2 melanoma; 41.8% with EKVX NSCLC. For the same molecule, the growth is 20.7% in the assay on SN12C renal; 101% with UO-31 renal; 11.5% in the assay on TK-10 renal; -2.97% (active) in the assay on ACHN renal; 27.2% in the assay on CAKI-1 renal; 70.3% in the assay on A498 renal. The growth in the assay with CCRF-CEM leukemia was -18.4% (active).

Consider `COc1ccc(NC(=O)c2sc3nc(C)c(C(O)c4ccccc4)cc3c2N)cc1` (centres undefined), for which the growth with HCT-15 colon is 24.9%; with HT29 colon it was 13.1%; in the assay with SNB-75 CNS, 20.3%; with SNB-19 CNS, 28.6%; in the assay with U251 CNS, 17.8%; in the assay on PC-3 prostate, 23.4%. In addition, the growth with SK-MEL-5 melanoma was 23.2%; in the assay with UACC-62 melanoma, 26.2%; in the assay on LOX IMVI melanoma it was 55.1%; in the assay on SK-MEL-28 melanoma, 57%; with SK-MEL-2 melanoma, 46.5%; with EKVX NSCLC, 40.4%. Besides, the growth in the assay on SN12C renal was 36.1%; in the assay on UO-31 renal, 43.4%; in the assay on TK-10 renal, 52.6%; with ACHN renal, 45.2%; in the assay with CAKI-1 renal, 42.4%; in the assay with A498 renal, -1.83% (active). Also, in the assay with CCRF-CEM leukemia, the growth is 7.85% (active).
